The source of these data is PubChem BioAssay (NCATS).

A number with no mark means an inactive call. Calls come from the whole dose curve; as a rule, active = well fitted curve in the direction sought with a large enough effect; inconclusive = small, poorly fitted or top-dose-only effect, or another doubt; inactive = no such curve, though single readings can be large or run the other way.

Chain of Alpha-galactosidase (Coffea arabica) (Q42656 whole entry, looked up): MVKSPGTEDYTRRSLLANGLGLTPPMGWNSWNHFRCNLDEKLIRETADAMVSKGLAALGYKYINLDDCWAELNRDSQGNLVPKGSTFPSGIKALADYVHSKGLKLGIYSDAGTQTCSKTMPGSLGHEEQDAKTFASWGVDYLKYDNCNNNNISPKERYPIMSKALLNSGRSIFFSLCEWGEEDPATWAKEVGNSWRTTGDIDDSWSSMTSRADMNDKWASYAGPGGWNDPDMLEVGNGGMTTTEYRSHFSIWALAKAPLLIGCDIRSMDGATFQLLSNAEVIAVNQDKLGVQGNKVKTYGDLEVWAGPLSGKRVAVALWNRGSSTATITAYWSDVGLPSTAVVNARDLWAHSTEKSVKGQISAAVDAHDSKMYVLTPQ

This test addresses Alpha-galactosidase (Coffea arabica) (UniProt Q42656). Description: Counterscreen for Glucocerebrosidase Inhibitors: qHTS Assay for Coffee Bean alpha-Galactosidase at pH 4.5 (AID 957). To be noted: purified coffee bean alpha-galactosidase, fluorogenic substrate; series mostly up to 76.9 µM; activity change, negative = inhibition: at the top concentration. The text has this:
NIH Chemical Genomics Center [NCGC]
NIH Molecular Libraries Screening Centers Network [MLSCN]
PI Name: Zheng, Wei [NIH]
Alpha-galactosidase is a homodimeric glycoprotein that hydrolyzes the terminal alpha-galactosyl moieties from glycolipids and glycoproteins. Deficiency of this enzyme results in Fabry Disease with progressive accumulation of globotriaosylceramide and other glycosphingolipids in vascular endothelial cells that causes renal failure, myocardial infarction and stroke, and premature death in patients. It has reported that the improper folding and trafficking of alpha-galactosidase resulted from the genetic mutations may account for a significant numbers of Fabry patients. […] We optimized this coffee bean alpha-galactosidase assay in 1536-well plate format as a counter-screen assay for identifying the selective small molecule inhibitors of other lysosomal enzymes.
NCGC Assay Protocol Summary:
This is a fluorogenic enzyme assay with 4-Methylumbelliferyl alpha-D-galactopyranoside as the substrate and green coffee bean […] (from Sigma-Aldrich) as the enzyme preparation. Upon the hydrolysis of this fluorogenic substrate, the resulting product, […]. 4-Methyllumbelliferone, can be excited at 365 nm and emits at 440 nm which can be detected by a standard fluorescence plate reader. Data were normalized to the controls for basal activity (without enzyme) and 100% activity (with enzyme). In the AC50 values were determined from concentration-response data modeled with the standard Hill equation.
Assay buffer: 50 mM citric acid, 0.005% Tween-20, pH 4.5. (pH 5.9 is an optimal condition for this enzyme assay. This assay in pH 4.5 is used for comparison the inhibitor activities with the human alpha-galactosidase assay)
1536-well assay protocol for the coffee bean alpha-galactosidase:
(1) Add 2 ul/well of enzyme (2 nM final)
(2) Add 23 nL compounds in DMSO solution. The final titration was 0.7 nM to 77 uM.
(3) Add 1 ul of substrate (80 uM final)
(4) Incubate at room temperature for 20 min.
(5) Add 2 ul stop solution (1M NaOH and 1M Glycine mixture, pH 10)
(6) Detect the assay plate in a ViewLux plate reader (PerkinElmer) with Ex=365 nm and Em=440nm.
Keywords: Alpha-galactosidase, Fabry Disease, pharmacological chaperone, chaperone therapy, high throughput screening, alpha-galactosidase inhibitor, MLSMR, MLSCN, NIH Roadmap, qHTS and NCGC
Take `O=C(O)[C@H]1C[C@H](C(=O)O)N1`: the “activity change, negative = inhibition” value was 1.38%.

In the case of `CCCCOC(=O)NS(=O)(=O)c1sc(CC(C)C)cc1-c1ccc(Cn2c(CC)nc3c(C)cc(C)nc32)cc1`, the “activity change, negative = inhibition” value was -2.49%.

Regarding `O[C@@H]1CCCC[C@H]1N1CCC(c2ccccc2)CC1`, the “activity change, negative = inhibition” value was 1.75%.

On to `CCCC[N+]1(C)[C@@H]2CC(OC(=O)[C@@H](CO)c3ccccc3)C[C@H]1[C@H]1O[C@H]12` (stereo not given in full), for which the “activity change, negative = inhibition” value was 1.92%.

Consider `CCCN1CCc2cccc3c2[C@@H]1Cc1ccc(O)c(O)c1-3`, for which the “activity change, negative = inhibition” value is -2.21%.

With `C[C@@]12C(=O)OC(=O)[C@@]1(C)[C@H]1CC[C@@H]2O1`, the “activity change, negative = inhibition” value was -1.88%.

For `N[C@H](CCC(=O)NCS(=O)(=O)O)C(=O)O`, the “activity change, negative = inhibition” value was -3.69%.

As for `C[C@@H](C[N+](C)(C)C)OC(N)=O`, the “activity change, negative = inhibition” value was 0.579%.

As to `OC[C@@H]1O[C@H](O)[C@@H](Cl)[C@H](O)[C@@H]1O`, the “activity change, negative = inhibition” value was -0.359%.

In the case of `CCCCC[C@H](O)c1cccc(OCc2ccc3ccccc3n2)c1`, the “activity change, negative = inhibition” value is -12.3%.

`O=c1[nH]c(=O)n([C@H]2C[C@H](O)[C@H](CO)O2)cc1/C=C\Br`: the “activity change, negative = inhibition” value is -1.41%.

In the case of `N#C[C@@H](Cc1ccc(O)c(O)c1)C(=O)N1CCc2ccccc21`, the “activity change, negative = inhibition” value was -3.98%.

Consider `N[C@H](CCC(=O)N[C@H](CSN=O)C(=O)NCC(=O)O)C(=O)O`, for which the “activity change, negative = inhibition” value was 0.133%.

For `Cc1cccc([C@@H]2CN(C)CCc3c2cc(O)c(O)c3Cl)c1`, the “activity change, negative = inhibition” value is 0.923%.

Regarding `O=c1ccn([C@@H]2O[C@@H](COP(=O)(O)OP(=O)(O)O)[C@H](O)[C@@H]2O)c(=O)[nH]1`, the “activity change, negative = inhibition” value was 2.26%.

Turning to `Cc1ccccc1[C@@H](OCCN(C)C)c1ccccc1`, the “activity change, negative = inhibition” value is -2.58%.

As for `COc1cc([C@H](O)CO)ccc1O`, the “activity change, negative = inhibition” value was -1.11%.

Take `C[C@@](N)(Cc1ccc(O)c(O)c1)C(=O)O`: the “activity change, negative = inhibition” value is 2.02%.

For `O[C@H](CN1CCN(c2cccc(Cl)c2)CC1)C(c1ccccc1)c1ccccc1`, the “activity change, negative = inhibition” value was -6.68%.

Consider `CN1C(=O)CC[C@@H]1c1cccnc1`, for which the “activity change, negative = inhibition” value is 0.0171%.

Take `C=C/C(C)=C/[C@]1(C)SC(=O)C(C)=C1O`: the “activity change, negative = inhibition” value was 3.45%.

With `C=C[C@@]1(C)CC(=O)[C@@]2(O)[C@@]3(C)[C@H](O)CCC(C)(C)[C@@H]3[C@H](O)[C@H](OC(C)=O)[C@]2(C)O1`, the “activity change, negative = inhibition” value was -1.1%.

For `Oc1cc(O)cc(/C=C\c2ccc(O)c(O)c2)c1`, the “activity change, negative = inhibition” value is -5.37%.

Regarding `CCCN1CCC[C@H](c2cccc(C#N)c2)C1`, the “activity change, negative = inhibition” value is 1.16%.

As for `O=c1cc(O)cc(/C=C\c2ccc(O)c(O)c2)o1`, the “activity change, negative = inhibition” value was -10.9%.

On to `C[C@@H]1C[C@@H]2[C@H]3CCC4=CC(=O)C=C[C@]4(C)[C@]3(F)[C@@H](O)C[C@@]2(C)[C@@]1(O)C(=O)CO`, for which the “activity change, negative = inhibition” value was -0.934%.

`COc1cc2nc(N3CCN(C(=O)[C@H]4CCCO4)CC3)nc(N)c2cc1OC`: the “activity change, negative = inhibition” value was 5.8%.

In the case of `C[C@@H]1O[C@@H](O[C@H]2C[C@@H](O)[C@]3(CO)[C@@H]4[C@@H](O)C[C@]5(C)[C@H](C6=CC(=O)OC6)CC[C@@]5(O)[C@H]4CC[C@@]3(O)C2)[C@H](O)[C@H](O)[C@@H]1O`, the “activity change, negative = inhibition” value is -0.471%.

Consider `CC(C)(C(=O)O)c1ccc([C@@H](O)CCCN2CCC(C(O)(c3ccccc3)c3ccccc3)CC2)cc1`, for which the “activity change, negative = inhibition” value was 1%.

Regarding `C[C@@H]([C@H](O)c1ccc(O)cc1)N1CCC(Cc2ccccc2)CC1`, the “activity change, negative = inhibition” value was -2.7%.

`C[C@]12Cc3cn4c(nc3C=C1CC[C@H]1[C@@H]2CC[C@@]2(C)[C@H]1CC[C@@]2(O)C#N)nc1ccccc14`: the “activity change, negative = inhibition” value was -3.1%.

As for `CN[C@@H](CC(C)C)C(=O)N[C@@H]1C(=O)N[C@H](CC(N)=O)C(=O)N[C@H]2C(=O)N[C@H]3C(=O)N[C@H](C(=O)N[C@H](C(=O)O)c4cc(O)cc(O)c4-c4cc3ccc4O)[C@H](O)c3ccc(c(Cl)c3)Oc3cc2cc(c3O[C@@H]2O[C@@H](CO)[C@@H](O)[C@@H](O)[C@H]2O[C@H]2C[C@](C)(N)[C@H](O)[C@H](C)O2)Oc2ccc(cc2Cl)[C@@H]1O`, the “activity change, negative = inhibition” value was 0.93%.

As for `OC[C@H]1O[C@@H](n2cnc3c(NCCc4ccccc4)ncnc32)[C@H](O)[C@H]1O`, the “activity change, negative = inhibition” value was 1.99%.

As to `NCCNS(=O)(=O)c1cccc2cnccc12`, the “activity change, negative = inhibition” value was -2.87%.

For the molecule `NC[C@H](O)C1CCCCCCC1`, the “activity change, negative = inhibition” value was -1.27%.

Regarding `Cc1c(C)c2c(c(C)c1O)CC[C@@](C)(CN1CCN(c3cc(N4CCCC4)nc(N4CCCC4)n3)CC1)O2`, the “activity change, negative = inhibition” value was -6.86%.

On to `NC[C@](O)(CS(=O)(=O)O)c1ccc(Cl)cc1`, for which the “activity change, negative = inhibition” value is -0.645%.

As to `Nc1nc(SCc2ccc([N+](=O)[O-])cc2)c2ncn([C@@H]3O[C@@H](CO)[C@@H](O)[C@H]3O)c2n1`, the “activity change, negative = inhibition” value is -3.78%.

Consider `CN1CCc2c(cc(O)c(O)c2Cl)[C@H](c2cccc(Cl)c2)C1`, for which the “activity change, negative = inhibition” value is -3.84%.

As for `CCCn1c(=O)c2[nH]c(-c3ccc(OCC(=O)Nc4ccc(C#N)cc4)cc3)nc2n(CCC)c1=O`, the “activity change, negative = inhibition” value was 2.4%.
